# Screen size: about 400,000 compounds; about 2,100 (0.53%) were called active. About 14% were inconclusive and are not listed. The rule behind the calls is not given here. Only a selection was taken, and actives are over-represented in it overall.
# Molecular target: Ataxin-2 (Homo sapiens) (UniProt Q99700)
# Experiment: qHTS for Inhibitors of ATXN expression.
# Format: functional
# Sequence of Ataxin-2 (Homo sapiens) (Q99700 whole entry): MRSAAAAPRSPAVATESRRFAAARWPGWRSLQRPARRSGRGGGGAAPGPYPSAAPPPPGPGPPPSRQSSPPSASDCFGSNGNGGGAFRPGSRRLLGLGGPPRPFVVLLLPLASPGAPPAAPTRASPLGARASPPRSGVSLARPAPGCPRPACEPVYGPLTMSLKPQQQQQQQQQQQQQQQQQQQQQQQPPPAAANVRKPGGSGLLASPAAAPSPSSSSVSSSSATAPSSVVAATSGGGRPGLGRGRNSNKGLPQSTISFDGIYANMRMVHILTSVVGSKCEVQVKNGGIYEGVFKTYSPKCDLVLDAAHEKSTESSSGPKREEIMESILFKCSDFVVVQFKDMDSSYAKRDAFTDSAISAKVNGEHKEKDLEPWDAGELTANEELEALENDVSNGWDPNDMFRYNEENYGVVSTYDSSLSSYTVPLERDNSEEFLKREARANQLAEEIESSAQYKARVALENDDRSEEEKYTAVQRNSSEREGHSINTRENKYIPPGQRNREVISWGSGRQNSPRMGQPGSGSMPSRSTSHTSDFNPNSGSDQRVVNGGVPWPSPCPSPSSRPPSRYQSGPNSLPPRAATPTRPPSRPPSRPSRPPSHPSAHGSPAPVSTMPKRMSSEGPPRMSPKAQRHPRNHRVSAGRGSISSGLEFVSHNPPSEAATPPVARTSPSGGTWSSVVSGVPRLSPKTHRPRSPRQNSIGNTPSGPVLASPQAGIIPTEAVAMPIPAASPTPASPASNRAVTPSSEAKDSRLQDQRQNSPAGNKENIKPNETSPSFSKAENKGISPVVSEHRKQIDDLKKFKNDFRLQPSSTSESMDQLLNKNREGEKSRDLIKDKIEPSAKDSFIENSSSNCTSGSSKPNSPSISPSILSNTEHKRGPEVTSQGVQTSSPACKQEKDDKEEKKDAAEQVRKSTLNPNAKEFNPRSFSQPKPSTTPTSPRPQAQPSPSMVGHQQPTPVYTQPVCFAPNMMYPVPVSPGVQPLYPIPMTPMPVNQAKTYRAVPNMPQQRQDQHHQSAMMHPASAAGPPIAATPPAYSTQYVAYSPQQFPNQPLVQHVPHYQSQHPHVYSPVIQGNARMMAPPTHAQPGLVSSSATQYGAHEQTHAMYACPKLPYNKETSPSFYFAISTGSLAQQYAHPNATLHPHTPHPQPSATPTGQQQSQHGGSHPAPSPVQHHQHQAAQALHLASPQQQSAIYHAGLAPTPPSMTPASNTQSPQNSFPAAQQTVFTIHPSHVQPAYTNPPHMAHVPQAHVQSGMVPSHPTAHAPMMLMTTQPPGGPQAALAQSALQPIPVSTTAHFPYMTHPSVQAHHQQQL
row,Compound,Potency
1,CCCC(=O)Nc1nc2c(s1)COc1ccccc1-2,inactive
2,C=CCNC(=O)/C(C#N)=C/c1c(N2CCN(c3cccc(Cl)c3)CC2)nc2c(C)cccn2c1=O,inactive
3,Cc1cc(C(=O)COC(=O)[C@H](C)NC(=O)c2ccco2)c(C)n1Cc1ccco1,inactive
4,Cc1c(Cc2ccccc2)c(NCCCO)n2c(nc3ccccc32)c1C#N,inactive
5,O=[N+]([O-])c1cc(-c2ncccn2)c([N+](=O)[O-])s1,25.1 µM (active)
6,CC(=O)c1ccc(N2C(=O)[C@@H]3[C@H](C2=O)[C@H]2c4ccccc4C=NN2[C@@H]3C(C)=O)cc1,inactive
7,COc1cccc2c1C(=O)c1c(O)c3c(c(O)c1C2=O)CC(O)(C(=O)CO)CC3OC1CC(N(C)C)C(O)C(C)O1 (configuration not stated),1.19 µM (active)
8,COc1ccc2nc(C)cc(N/N=C/c3ccccc3)c2c1,31.6 µM (active)
9,Nc1c(Cl)cc(-c2nc3cc(C(=O)NCCO)ccc3c(O)c2O)cc1Cl,inactive
10,Nc1ccc2[nH]c(-c3ccc(Cl)cc3)nc2c1,31.6 µM (active)
11,O=C1c2oc3ccc(Cl)cc3c(=O)c2C(c2ccccn2)N1CCCN1CCOCC1 (configuration not stated),inactive
12,COCCCn1c(=N)c(C(=O)NCc2ccco2)cc2c(=O)n3cccc(C)c3nc21,inactive
13,COCc1c(C(=O)N/N=C/c2c[nH]c3ccccc23)nnn1-c1nonc1N,inactive
14,COc1ccc2c(Cl)c(C(=O)N/N=C3\CCCC(=O)C3)sc2c1,inactive
15,COc1ccccc1NC(=O)c1sc2nc(C)cc(C)c2c1N,inactive
16,O=C(NNC(=O)c1csc(-c2cccs2)n1)c1ccc(Cl)cc1,22.4 µM (active)
17,Clc1ccc(-c2nc(N3CCCCC3)nc3ccccc23)cc1,inactive
18,CCN1C=C(C(=O)OC)C(c2cccc(C)c2)C(C(=O)OC)=C1,inactive
19,Cc1cccc(NC(=O)CNC(=O)Cn2ncc(Cl)c(Cl)c2=O)c1C,21.2 µM (active)
20,CCc1c(C)c2cc(Cl)c(O)c(CN(C)C)c2oc1=O,inactive
21,CCOc1ccc2nc(N3C(=O)/C(=C/c4ccc(Cl)cc4)NC3=S)sc2c1,inactive
22,CC(=O)Nc1nnc(COc2ccc(Cl)cc2)s1,inactive
23,COC(=O)C1=C(C)N(Cc2ccccc2)C(NCc2ccc(OC)cc2)=N[C@H]1c1cccc(F)c1,35.5 µM (active)

row,Compound,Potency
1,Cc1ccccc1NC(=O)c1ccc(N(Cc2ccccc2)S(C)(=O)=O)cc1,35.5 µM (active)
2,CCNC(=S)N1CCN(CCNC=C2C(=O)CC(C)(C)CC2=O)CC1,inactive
3,C/C(Cl)=C\Cn1c(O)c(/N=N/C(=N)S)c2ccccc21,29.9 µM (active)
4,COc1ccc(C(CNC(=O)COc2c(C)cc(C)cc2C)N2CCOCC2)cc1 (configuration not stated),inactive
5,COc1ccc(-c2cc(C(F)(F)F)n3nc(-c4ccccc4)cc3n2)cc1OC,inactive
6,Nc1ccc2nc3c(=O)n(CCc4ccccc4)c(=O)[nH]c3nc2c1,inactive
7,CCN(CC)CCCC(C)n1c2nc(=O)[nH]c(=O)c-2nc2cc(Cl)ccc21 (configuration not stated),inactive
8,COc1ccc(-c2ccc(CN3C(CC(C)C)C(=O)N(Cc4cn(CC5CCCCC5)nn4)CCS3(=O)=O)cc2)cn1 (configuration not stated),10 µM (active)
9,Nc1ccc(-c2nc(-c3ccccc3)nc3ccccc23)cc1,inactive
10,Cc1ccc2sc(-c3ccc(NC(=O)/C=C\C(=O)O)cc3)nc2c1,inactive
11,CCNc1nc(C)c(CN(C(C)=O)c2ccccc2)nc1C#N,inactive
12,C/C(=N\Nc1nc(C)c(C)s1)c1ccc([N+](=O)[O-])cc1,37.7 µM (active)
13,COCCN(CCOC)Cc1c(O)ccc2c1O/C(=C\c1ccco1)C2=O,inactive
14,Cc1c(CCC(=O)NCCCN2CCCC2=O)c(=O)oc2cc(O)ccc12,inactive
15,CC(=O)c1c(C)oc2ccc(N(C(C)=O)S(=O)(=O)c3ccc(Cl)c([N+](=O)[O-])c3)cc12,31.6 µM (active)
16,N#Cc1cnn2c(-c3cccc([N+](=O)[O-])c3)ccnc12,inactive
17,CCCC(=O)Nc1nn(CCC)c2nc3ccccc3cc12,inactive
18,Cc1cccn2c(=O)c3cc(S(=O)(=O)c4ccccc4)c(=N)n(Cc4ccco4)c3nc12,inactive
19,Cc1n[nH]c(-c2cccnc2)c1N=NN(C)C,23.8 µM (active)
20,CCc1nccn1C(=O)c1cnn2c(C(F)F)cc(-c3ccc(C)cc3)nc12,31.6 µM (active)
21,CCCSC(=S)c1c(C)nn(-c2ccccc2)c1O,22.4 µM (active)
22,Cc1ccc2nc(N3CCN(C(=O)CCCC(=O)O)CC3)nc(-c3ccccc3)c2c1,inactive
23,CN(Cc1ccsc1)C(=O)CCc1nnc(CCCc2ccccc2)o1,inactive

row,Compound,Potency
1,NS(=O)(=O)c1ccc(NCc2cnc3ccccc3c2)cc1,inactive
2,CCOc1cc(Br)c(/C=C2/C(=O)N(C)C(=S)N2CC(=O)OC)cc1OC,inactive
3,Cc1nc(-c2ccc(S(=O)(=O)Oc3ccc(Cl)cc3Cl)s2)cs1,inactive
4,CCCc1ccc(C2C3=C(CC(C)(C)CC3=O)N=C3C2=C(O)c2ccccc23)cc1 (configuration not stated),20 µM (active)
5,CCOc1cc(/C=N/Nc2nc(-c3cccc(S(=O)(=O)N4CCCC4)c3)cs2)ccc1O,25.1 µM (active)
6,C=CCn1cc[n+](-c2nc3ccccc3nc2[N-]S(=O)(=O)c2cccs2)c1,inactive
7,COc1ccc(OC)c(/C=N/NC(=O)CNC(=O)c2ccc(S(=O)(=O)N3CCOCC3)cc2)c1,inactive
8,Cc1ccc(S(=O)(=O)N2C[C@H]3n4c(=O)ccc(=O)n4C[C@H](OC(=O)NCc4ccccc4F)[C@@]3(O)C2)cc1,35.5 µM (active)
9,Cc1cc(C)c2c(N)c(C(=O)c3ccccc3)sc2n1,inactive
10,Cc1ccc(-n2c(N)c(C(=O)Nc3c(C)n(C)n(-c4ccccc4)c3=O)c3nc4ccccc4nc32)cc1,21.2 µM (active)
11,Oc1nc(N2CCOCC2)cc2ccccc12,inactive
12,O=C(NNC(=O)NC1CCCCC1)NC1CCCCC1,inactive
13,Cc1ccc(S(=O)(=O)Nc2nc3n(n2)C(c2ccc(F)cc2)C=C(c2ccccc2)N3)cc1 (configuration not stated),inactive
14,C=CCN=C(S)Nc1ccc(C)c(S(=O)(=O)N2CCCCC2)c1,inactive
15,COc1ccccc1Cc1c(C2CCCCC2)nc2ccc(C)cn12,20 µM (active)
16,Cn1c(-c2c(N)n(-c3ccccc3)c3nc4ccccc4nc23)nc2ccccc21,inactive
17,CCC(=O)c1cc2c(C)cc(=O)oc2c(C)c1OC(=O)C(C)C,inactive
18,Cc1c(Cc2ccccc2)sc(/N=C/c2c(O)ccc3ccccc23)c1C(N)=O,inactive
19,CNC(=O)/C(C#N)=C/c1ccc(-c2ccc(Cl)cc2)o1,inactive
20,CCOC(=O)c1sc(-c2ccc(Cl)cc2Cl)nc1O,inactive
21,CC1(C)C2CC=C(/C=N/NC(=S)NCCc3ccccc3)C1C2 (configuration not stated),inactive
22,CCN(CC(=O)Nc1ccc(NC(C)=O)cc1)C(=O)CSC(=S)N1CCCC1,3.55 µM (active)
23,CCC(=O)Oc1ccc2c(c1)OC1(OC(C)=O)OC(C)CC1=C2C (configuration not stated),inactive

row,Compound,Potency
1,COCCNC(=O)c1cc2c(=O)n3cccc(C)c3nc2n(Cc2ccncc2)c1=N,inactive
2,Cc1cccc(NC(=S)N/N=C/c2ccc([N+](=O)[O-])s2)c1,31.6 µM (active)
3,CN(C(=O)COC(=O)c1nnc(O)c2ccccc12)c1ccccc1,inactive
4,NC1=NC(=O)C(Cc2ccc(Br)cc2)S1 (configuration not stated),inactive
5,CC(=O)/N=c1\c(C#N)cc2c(=O)n3cccc(C)c3nc2n1Cc1ccco1,inactive
6,Cc1cc(C)c2nc(NCCCNC(S)=NCCCN(C)C)c(C#N)cc2c1,inactive
7,COc1ccc2sc(-c3ccc(N(C)C)cc3)c(C#CCO)c2c1,inactive
8,O=C(c1ccc(Cl)cc1)C(CN1CCCCC1)c1ccccc1 (configuration not stated),31.6 µM (active)
9,CCCCCCc1cc2cc(-c3nnc(-c4ccc(C)cc4)o3)c(=O)oc2cc1O,inactive
10,O=C(N/N=C/c1cn(Cc2ccccc2)c2ccccc12)c1ccncc1,inactive
11,CCC(C)n1c(=N)c(C(=O)NCc2ccco2)cc2c(=O)n3cc(C)ccc3nc21 (configuration not stated),inactive
12,C/C(CC(=O)Nc1cccc(C(F)(F)F)c1)=N\NC(=O)c1ccncc1,inactive
13,C=CCn1c(N)c(C(=O)OC(C)(C)C)c2nc3ccccc3nc21,inactive
14,CCCn1c(/C=N/Nc2nc3ccccc3[nH]2)nc2ccccc21,35.5 µM (active)
15,NC(=O)c1sc2nnc(-c3ccccc3)c(-c3ccccc3)c2c1N,inactive
16,CCOc1ccc(NC(=O)C2CCCN(c3nn4c(=O)cc(C)nc4s3)C2)cc1 (configuration not stated),inactive
17,COc1ccc(C(=N)NOC(=O)/C=C/c2ccccc2)cc1,inactive
18,CCCS(=O)(=O)c1c(S(=O)(=O)CCC)c2cc(-c3ccncc3)ccn2c1C(=O)OC,inactive
19,Cc1noc2ncnc(N3CCCC(C(=O)Nc4cccc(C(F)(F)F)c4)C3)c12 (configuration not stated),31.6 µM (active)
20,CCc1cccc2cc3c(N)c(C(=O)Nc4ccc(S(=O)(=O)N5CCCC5)cc4)sc3nc12,inactive
21,CCC(C)Nc1ccc(NC(C)CC)cc1 (configuration not stated),31.6 µM (active)
22,COc1cccc(-c2ccc3c(N)c(C(=O)Nc4cc(F)ccc4F)sc3n2)c1,inactive
23,CCCNC(=O)c1ccc(SCC(=O)N(CC)CC)c([N+](=O)[O-])c1,inactive

row,Compound,Potency
1,O=S(=O)(Nc1ccc(C(O)(C(F)(F)F)C(F)(F)F)cc1)c1ccc(Cl)c2nonc12,22.4 µM (active)
2,CC(C)(C)c1ccc(OCC(=O)Nc2cccc(S(=O)(=O)NC3=NCCCCC3)c2)cc1,inactive
3,CC(=O)c1sc2nc(-c3ccc(C)cc3)c3c(c2c1N)CCCC3,inactive
4,CNCCCOc1ccc(C)cc1OC,inactive
5,CCCc1cc(=O)oc2c3c(ccc12)OCN(Cc1ccccc1OC)C3,inactive
6,NC(c1ccccc1)c1csc(Nc2ccc(C(F)(F)F)cn2)n1 (configuration not stated),35.5 µM (active)
7,COc1ccccc1/N=c1\oc2cc(O)ccc2cc1C(N)=O,inactive
8,O=C(CSc1ccccc1)NCCc1ccc(F)cc1,inactive
9,CSc1nc(-c2ccc(N(C)C)cc2)c(C#N)c(=O)n1C,inactive
10,CC(Sc1nc[nH]n1)C(=O)Nc1cc(C(F)(F)F)ccc1Cl (configuration not stated),inactive
11,Nc1cccc2c1C(=O)N(CCOc1ccccc1F)C2=O,inactive
12,CCOc1ccc(N2C(=O)/C(=C/Nc3ccnn3Cc3ccncc3)c3ccccc3C2=O)cc1,inactive
13,Cc1sc(Cc2nc(O)cs2)nc1-c1ccccc1,inactive
14,CCCCCc1cc(=O)oc2c(C(CCN3CCCC(C)C3)c3ccc4c(c3)OCO4)c(OC)cc(OC)c12 (configuration not stated),35.5 µM (active)
15,CCOC(=O)c1c(NC(=O)CCl)sc(CN(C)C)c1-c1ccccc1,37.7 µM (active)
16,O=C(NCCc1ccccc1)C(=O)NCC1OCCN1S(=O)(=O)c1ccc(Br)cc1 (configuration not stated),inactive
17,CCCc1nc2ccc(C(=O)OC)cn2c1Cc1ccccc1C(F)(F)F,39.8 µM (active)
18,COc1ccc(CCNS(=O)(=O)c2ccc3c(c2)CCCC3)cc1OC,inactive
19,O=C(NCCO)Nc1ccc2nsnc2c1,inactive
20,CC(=O)Oc1ccc2cc(-c3cccnc3)c(=O)oc2c1,inactive

# Source: ChEMBL document CHEMBL1201862, “PubChem BioAssay data set” (2004)
